This passage reports inhibition results from PubChem BioAssay AID602438 (Sanford-Burnham Center for Chemical Genomics, 2012).

About 3,100 (0.86%) of roughly 360,000 compounds were called active. Shown is part of a subset that was picked to be rich in actives. Values without a mark were called inactive.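 The calls were made as follows: active = inhibition or corrected inhibition above about 18%, plus a signal ratio from 0.5 to 1.5 (limit read from the data, passing the limit was not always enough); inactive = the rest.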

Neuropilin-1 (Homo sapiens), sequence (O14786 whole entry, looked up): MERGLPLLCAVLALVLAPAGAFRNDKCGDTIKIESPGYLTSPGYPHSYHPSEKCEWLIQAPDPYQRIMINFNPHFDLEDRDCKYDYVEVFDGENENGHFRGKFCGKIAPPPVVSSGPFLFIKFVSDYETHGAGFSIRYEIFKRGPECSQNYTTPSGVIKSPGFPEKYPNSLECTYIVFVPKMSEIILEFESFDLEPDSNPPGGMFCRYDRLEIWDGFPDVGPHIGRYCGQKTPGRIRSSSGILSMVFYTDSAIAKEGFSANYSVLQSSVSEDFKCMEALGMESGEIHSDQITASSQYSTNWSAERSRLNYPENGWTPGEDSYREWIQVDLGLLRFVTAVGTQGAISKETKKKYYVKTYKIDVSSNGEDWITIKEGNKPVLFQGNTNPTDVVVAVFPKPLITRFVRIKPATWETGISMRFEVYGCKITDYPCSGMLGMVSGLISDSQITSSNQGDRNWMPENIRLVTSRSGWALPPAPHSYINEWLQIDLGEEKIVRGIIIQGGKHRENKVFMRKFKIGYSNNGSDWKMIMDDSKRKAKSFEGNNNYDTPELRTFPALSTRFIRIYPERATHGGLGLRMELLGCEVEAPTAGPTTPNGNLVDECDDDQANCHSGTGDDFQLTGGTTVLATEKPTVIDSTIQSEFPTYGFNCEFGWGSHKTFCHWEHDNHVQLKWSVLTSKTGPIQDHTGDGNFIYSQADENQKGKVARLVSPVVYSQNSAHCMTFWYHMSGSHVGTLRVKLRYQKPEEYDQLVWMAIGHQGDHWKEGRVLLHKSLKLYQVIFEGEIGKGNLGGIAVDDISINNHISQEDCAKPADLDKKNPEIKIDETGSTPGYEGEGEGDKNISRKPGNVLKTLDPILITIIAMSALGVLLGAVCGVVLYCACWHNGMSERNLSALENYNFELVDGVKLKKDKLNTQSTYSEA

This assay concerns the target Neuropilin-1 (Homo sapiens) (UniProt O14786). Nature of the assay: NRP-1/CendR peptide interaction modulators – biochemical, fluorescence polarization, uHTS, primary screen (AID 602438). Conditions: FAM-RPARPAR peptide binding to NRP-1, fluorescence polarization; at 25 µM; stronger effect = higher value. On the technique in general: Polarisation of emitted light reports the rotation of a fluorescent probe.
Usually inhibition stands for the change of the read-out against control, counted positive when it falls. For the compound `N#Cc1cccc(CSc2ncnc(N)n2)c1`, the inhibition is 12.4%.
For the compound `CC12COC3(C(=O)Nc4ccc(Cl)cn4)CC1CCC32C` (centres undefined), the inhibition was -0.2%.
On to `Cc1cccc(C)c1NC(=O)CN1CCN(c2ccc(F)cc2)CC1`, for which the inhibition is 19.5% (active).
In the case of `CC(=O)Nc1cccc(NC(=O)CSc2nccn2Cc2ccc(F)cc2)c1` it was 0.6%.
In the case of `Cc1cc(Cl)ccc1C(=O)C1CCCN(C(=O)c2nonc2C)C1` (centres undefined) it was -2.6%.
As for `CCNC(=O)COC(=O)/C=C/c1c(C)nn(Cc2cccc(OC)c2)c1Cl`, the inhibition is -6.8%.
In the case of `CN1c2ccc(C=O)c3c(C=O)ccc(c23)N(C)C1(C)C` it was 56.9% (active); in that of `COc1cc2c(cc1O)C(SC)=NC(C)(C)C2`, 9%.
In the case of `Cn1cccc1C1(C(F)(F)F)NCCNC1=O` (centres undefined) it was -1.4%; in that of `CCN(CC(=O)Nc1ccc(OC)cc1)C(=O)c1ccc(=O)n(Cc2ccccc2)n1`, 4.7%.
As to `Cc1cccc(NS(=O)(=O)c2cc(Cl)ccc2Cl)n1`, the inhibition is 7.9%.
To `CCOC(=O)N1CCN(C(c2ccnc3ccccc23)c2nnnn2-c2c(C)cccc2C)CC1` (centres undefined) belongs -13.7%; to `C=CCOc1ccc(C2/C(=C(\O)c3c(C)[nH]c(C(=O)OC)c3C)C(=O)C(=O)N2CCN(C)C)cc1` (centres undefined), 29.5% (active); to `CC(C)(CNC(=O)c1cc(=O)[nH]c2ccccc12)N1CCOCC1`, 9.2%.
As to `Cc1ccc(-c2noc(C3CCCN(C(=O)c4cccc(Cl)c4)C3)n2)o1` (centres undefined), the inhibition was 3.6%.
For the compound `CCN(Cc1ccccc1)S(=O)(=O)c1cc(C(=O)O)ccc1OC`, the inhibition was 13.4%.
With `COC(=O)[C@@]1(Cc2ccc(F)cc2)[C@H]2c3cc(C(=O)N4CCCC4)n(C[C@H](O)CO)c3C[C@H]2CN1C(=O)c1ccccc1`, the inhibition is -11.6%.
In the case of `O=[N+]([O-])c1ccc(CN2CC(N3CCC(c4ccccc4)CC3)CS2(=O)=O)cc1` (centres undefined) it was 11.5%.
For `CC1(C)CC(=O)CC2(C1)NCC(c1ccccc1Cl)c1c2[nH]c2ccccc12` (centres undefined), the inhibition is -3.3%.
In the case of `O=C(C1CCN(CC2CCCCC2)CC1)N1CCCC1` it was 10.7%; in that of `CC(C)COC(=O)C1C2C=CC3(CN(C(C)c4ccc(Br)cc4)C(=O)C13)O2` (centres undefined), 27.4% (active).
To `Cc1cccc(NC(=O)CN2CCCN(S(=O)(=O)c3ccc(Br)s3)CC2)c1` belongs 1.1%; to `O=C1Nc2ccccc2-n2nnnc2C1N1CCN(c2cccc(C(F)(F)F)n2)CC1` (centres undefined), 3.4%; to `O=C(N[C@H]1CC[C@H](CC(=O)N2CCCCC2)O[C@@H]1CO)c1cccc(F)c1`, -5%.
As for `COc1cccc(C2=CC(=O)C[C@H](c3ccc(OC)c(OC)c3)C2)c1`, the inhibition was -4.1%.
On to `Cc1ccc2c(c1)-c1c(ssc1=S)C(C)(C)N2C(=O)CN1C(=O)c2ccccc2C1=O`, for which the inhibition is -1.5%.
To `CN(C)S(=O)(=O)Oc1ccccc1C(=O)Nc1ccccc1Cl` belongs 50.6% (active).
To `O=C(O)C1CCCN(CCC=C(c2ccccc2)c2ccccc2)C1` (centres undefined) belongs 1.9%; to `CCN(CC)S(=O)(=O)c1ccc(CNC(=O)CN2C(=O)NC3(CCc4ccccc43)C2=O)cc1` (centres undefined), -10.1%.
In the case of `O=C(c1ccc(N2CCCC2=O)cc1)N1CCN(c2ccc(C(F)(F)F)cc2[N+](=O)[O-])CC1` it was -0.8%; in that of `Cc1nonc1NC(=O)c1oc2ccccc2c1C`, 7.8%.
As to `COCCCNC(=O)c1ccc2c(c1)ncn2-c1ccccc1OC`, the inhibition is -5.2%.
Take `CC(OC(=O)c1ccc([N+](=O)[O-])cc1)C(=O)NCC1CCCCC1` (centres undefined): the inhibition was 23.5% (active).
In the case of `Cc1cc(C(=O)NNC(=O)CCC2CCCCC2)c(C)o1` it was 3.2%.
In the case of `Cc1ccc(C(=O)NC(C)C(c2cccs2)N2CCOCC2)cc1C` (centres undefined), the inhibition was -2%.
Turning to `Cc1ccc(S(=O)(=O)N(CC(=O)NCCSC2CCCCC2)c2ccccc2F)cc1`, the inhibition is -1.5%.
To `Cc1ccc2c(c1)C1CN(C)CCC1N2C(=O)c1ccccc1NS(=O)(=O)c1ccc(F)cc1C` (centres undefined) belongs 37.9% (active); to `CCOC(=O)C1CCN(C(=O)CN2C(=O)NC(C)(c3ccc4cc(OC)ccc4c3)C2=O)CC1` (centres undefined), -3.2%.
In the case of `COCCNC(=O)C1C(=O)Nc2ccccc2C(=O)N1c1ccc2c(c1)OCCO2` (centres undefined) it was -11.4%; in that of `O=C(Oc1ccc([N+](=O)[O-])cc1)c1ccc2ccccc2n1`, 6.3%.
To `COC(=O)C1CCN(C(=O)c2ccc3oc(Cc4ccc(Cl)cc4)nc3c2)CC1` belongs 8.2%; to `CC1=NN(C(=O)c2ccccc2Br)C(O)(c2cccnc2)C1` (centres undefined), -1.7%; to `CCOc1ccc(CCNC(=O)CSc2cc(=O)n(C)c3ccc(Cl)cc23)cc1OCC`, 4.1%.
In the case of `O=C(Cn1cc(C(F)(F)F)ccc1=O)Nc1ccc2c(c1)OCCO2`, the inhibition was -9.1%.
In the case of `Cc1ccc(C)c(OCCC(=O)OCC(=O)NC(=O)NCc2ccccc2)c1` it was -19%; in that of `CC(NCc1nc2ccccc2n1C)C12CC3CC(CC(C3)C1)C2` (centres undefined), -3.5%; in that of `CCCOc1ccc(/C(O)=C2/C(=O)C(=O)N(CCN(C)C)C2c2ccc(OC)c(OC)c2)cc1` (centres undefined), 1.7%.
`N#CC(C(N)=O)=C1CCC2(CC1)OCCCCO2`: the inhibition is -11%.
For the compound `CCOC(=O)c1cc(NC(=O)c2ccc(Cl)cc2)c(=O)oc1-c1ccccc1`, the inhibition is 24.4% (active).
For `Cc1n[nH]c(C)c1S(=O)(=O)N1CCCC(C(=O)NCC2COc3ccccc3O2)C1` (centres undefined), the inhibition was 6.3%.
Consider `O=C(NCC(O)c1ccc([N+](=O)[O-])cc1)C1CCCCC1` (centres undefined), for which the inhibition was 11.3%.
Take `COc1cc2c(=O)n(C)c3ccccc3c2cc1OC`: the inhibition is 0%.
Regarding `CCCCCCNC(=O)O[C@]12C[C@@H](C(=O)OC)[C@@H](C(=O)OC)C[C@@]1(O)CN(S(=O)(=O)c1ccc(C)cc1)C2`, the inhibition is -8.7%.
For the compound `O=C(C(NS(=O)(=O)c1cccc2nsnc12)c1ccccc1)N1CCN(c2ccccc2)CC1` (centres undefined), the inhibition is 3.4%.
To `COc1cc2c(C(=O)O)c(C)n(C)c2c2ccccc12` belongs -42.6%; to `COc1ccc(C)cc1N(CC(=O)NC(C)c1ccccc1)S(C)(=O)=O` (centres undefined), 3.7%; to `Cc1cc(/C=N/NC(=O)CC2(C)OCCO2)c(C)n1-c1ccc(Cl)c(Cl)c1`, -7.8%.
To `COCCCNC(=O)c1c(F)c(F)c(F)c(F)c1F` belongs 8.4%; to `Cc1ccc(-c2nc(C)sc2CC(=O)OCC(=O)Nc2c(F)cccc2F)cc1`, 24.9% (active).
To `COc1ccc(S(=O)(=O)N2CCCC(C(=O)Nc3ccc(NC(=O)c4ccccn4)cc3)C2)cc1` (centres undefined) belongs 0.1%.
As for `Cc1ccc(NC(=O)CCN2C(=O)c3ccccc3C2=O)cc1C`, the inhibition is 15.6%.
In the case of `Cc1cccc(NC(=O)C2CCN(C(=O)NC3CCCCC3)CC2)c1` it was -7.7%.
In the case of `COc1ccc(OCC(=O)NCCc2ccc(S(N)(=O)=O)cc2)cc1` it was -12.6%.
In the case of `CCOCCn1[nH]c2ccccc2c1=O` it was 8.9%; in that of `CCN(CC)S(=O)(=O)c1ccc2[nH]cc(C(=O)NCCc3ccccc3)c(=O)c2c1`, 8.6%; in that of `Cc1noc(C)c1CSc1nc2cc(S(=O)(=O)N3CCOCC3)ccc2o1`, 21.4% (active).
For the compound `O=C(O)CSCc1ccc(C(=O)O)o1`, the inhibition was -7.1%.
Consider `O=C1c2ccccc2C(=O)C1c1ccccc1`, for which the inhibition is -13.9%.
Regarding `COc1ccc(CN2[C@@H](CC(=O)O)c3cc(F)ccc3S2(=O)=O)cc1`, the inhibition was 26.2% (active).
With `COC(=O)C1[C@H]2SC(C)(C)C(C(=O)OC)N2C(=O)N1Cc1nc2ccccc2s1` (some centres undefined), the inhibition is 4.5%.
In the case of `CC1COc2ccccc2N1S(=O)(=O)c1ccccc1` (centres undefined) it was 8.8%; in that of `Cc1cccc(C)c1NC(=O)C(c1ccc(C(F)(F)F)cc1)n1c(=O)c(-c2ccco2)nc2ccccc21` (centres undefined), -67%.
Turning to `CCOC(=O)N1CCN(C(=O)CNC(=O)Cc2ccc(Cl)cc2)CC1`, the inhibition is 24.6% (active).
In the case of `Cc1ccc(Nc2nnc(SC(C)C(=O)NC3CC3)s2)cc1` (centres undefined) it was -8.1%.
With `O=C(O)C(c1cccs1)C1(O)CCCCC1` (centres undefined), the inhibition was 27.7% (active).
In the case of `COC(=O)c1c(CCl)noc1C(=O)NC(C)C`, the inhibition was 28.8% (active).
Take `CCc1[nH]nc(C(=O)N2CCCC(CNS(=O)(=O)c3cccs3)C2)c1C` (centres undefined): the inhibition is 3.8%.
Take `COc1ccc(Cl)cc1NC(=O)C(C)N1CCc2ccccc21` (centres undefined): the inhibition is 23.1% (active).
To `CC(C)OC(=O)c1cc(NC(=O)C2C3CCC(O3)C2C(=O)O)cc(C(=O)OC(C)C)c1` (centres undefined) belongs -0.2%; to `CCc1ccc(Nc2n[n+](-c3ccccc3)c(-c3cccc(Cl)c3Cl)s2)cc1`, 7.2%; to `O=C(Cc1ccc(S(=O)(=O)N2CCOCC2)s1)N1CCN(c2ccc(C(F)(F)F)cc2[N+](=O)[O-])CC1`, 27.6% (active).
In the case of `Cc1ccc(C=O)c([B-](F)(F)F)c1` it was -8.7%; in that of `CCOC(=O)C1(C)CCCN(C(=O)c2ccc(F)c(Cl)c2)C1` (centres undefined), 16.4%; in that of `COc1ccccc1C1C(C(N)=O)=C(C)Nc2nc(CCCO)nn21` (centres undefined), 3.8%.
In the case of `O=C(NCc1ccco1)c1ccc(NS(=O)(=O)c2cccc([N+](=O)[O-])c2)cc1` it was 6.8%; in that of `COc1ccc(COCCN2CCN(S(=O)(=O)c3ccccc3)CCC2=O)cc1`, 28.5% (active).
As to `Cc1ccccc1C(=O)N1CCC(C(=O)Oc2ccc(C#N)cc2)CC1`, the inhibition is -0.1%.
Regarding `Cc1ccc(C)c(NC(=O)C(c2ccccc2)N2CCN(CC(=O)NC3CC3)CC2)c1` (centres undefined), the inhibition is -1.3%.
In the case of `CCOC(=O)c1c(NC(=O)CCl)sc(C(=O)N(CC)CC)c1C`, the inhibition was -0.5%.
Take `NC(=O)CSc1nnc(-c2cccc(S(=O)(=O)N3CCOCC3)c2)o1`: the inhibition is -9.5%.
As to `N#C/C=C\Oc1ccc(Cl)cc1N`, the inhibition is -3.7%.
In the case of `CC(CC(=O)C1C(C)C=CCC1(C)C)NNC(N)=O` (centres undefined) it was 12.3%; in that of `Cc1ccc(-c2noc(-c3ccccc3C(=O)NCC3CCCO3)n2)cc1` (centres undefined), 28% (active).
In the case of `COc1ccccc1OCCC(=O)OCC(=O)NC(=O)NC(C)(C)C` it was -7.2%.
